# Measured values as given in ChEMBL document CHEMBL3988442, “University of Dundee, Small-Polar-MMV Screening Library” (2021).
# The campaign covered roughly 38,000 compounds. About 1,200 (3.2%) showed an effect of 50% or more. The median lay at about -58%. This is one part of a sample in which strong results are shown more often than they occur.
# Tested on: Plasmodium falciparum
# Assay: Calibr Malaria Delayed Death Assay SOP
# Assay type: functional, organism-based
# Parameters: scale not given: in the data most compounds retested in dose-response had high values
# Conditions: concentration 4.99e-06 (unit not given; other assays of the set use mol/L)
row,SMILES,Percent Effect [%]
1,CC(C)NC(=O)c1cc2c(s1)CCN2c1ncccn1,-26.36
2,O=C1CC(NCc2cccc(O)c2)CN1CCc1cccc(Cl)c1 (stereo not given),-115.5
3,Cc1cc(N2CCCN(CCc3ccccc3)CC2)ccn1,86.4
4,Oc1cccc(C2CN(c3nnc(C4CC4)s3)CCO2)c1 (stereo not given),-92.75
5,NCc1n[nH]c(-c2cccc(F)c2)n1,-72.36
6,CCN1CCC(CNC(=O)C2(c3ccc(F)cc3)CC2)C1 (stereo not given),28.54
7,COc1ccc(Cl)cc1-c1nc(N)nc(N(C)C)n1,-104.8
8,Cn1cc(CN2CCCC(CCc3ccc(F)cc3F)C2)cn1 (stereo not given),88.72
9,c1cc(-c2n[nH]cc2-c2ccnc(N3CCCC3)n2)ccn1,80.23
10,COc1ccc2c(=O)ccn(CC(=O)O)c2c1,-41.24
11,CN(C)CCCNCC1CCOC(C)(C)C1 (stereo not given),16.23
12,CSc1nc2ccsc2c(=O)n1CC(=O)N1CCCCC1C (stereo not given),-137.7
13,CCN(CC)C(=O)c1c(Cl)cnn1CC,-101.8
14,CC(C)(C)c1ncc(CNCC2CCCn3ccnc32)s1 (stereo not given),11.38
15,CCCn1nc2c(cc1=O)CN(Cc1nc(CCOC)no1)CC2,60.93
16,Cc1nc(-n2cnnc2)ccc1-c1cccc2c1CCNC2,68.26
17,CC(=O)Nc1ccc(SCCCC(=O)NCC2CCCO2)nn1 (stereo not given),-99.67
18,Cc1nc2n(n1)CC(NCc1ccc(Cl)c3cccnc13)CC2 (stereo not given),12.21
19,Cc1cc(N2CCCN(Cc3ccc(C)o3)CC2)ccn1,32.48
20,CC(CO)(NC(=O)NCCc1ccc(Br)s1)C1CC1 (stereo not given),-76.18
21,Cc1cc(C2CCCN2CC(=O)N(CCC#N)c2ccccc2F)on1 (stereo not given),-128.3
22,Cc1cc(C)c(CNC(=O)C(C)Oc2ccccc2F)c(=O)[nH]1 (stereo not given),-101.9
23,NC(=O)c1ccc(N2CCCCC2)c(NC(=O)c2ccc(Br)cc2)c1,70.21
24,CC(C)c1nn(C)c(Cl)c1CNCCn1cccn1,8.083
25,CCC1CN(CC(=O)NCCN2CCCC2)c2ccccc2S1 (stereo not given),62.37

row,SMILES,Percent Effect [%]
1,Cc1ccc(NC2CCN(C(=O)c3ccc(C#N)cc3)CC2)nn1,-90.82
2,CN(C)CCN1C[C@@H]2CN(c3ccccc3)C[C@@H]2C1=O.O=C(O)C(F)(F)F,-48.1
3,CC(O)(CN1CCC2(CC1)OCCO2)c1cccc(C(F)(F)F)c1 (stereo not given),-10.61
4,Oc1ccc(Cl)cc1CNCc1ccccc1C(F)(F)F,63.6
5,COC[C@@H]1CC[C@H]2[C@H](CCN2S(=O)(=O)c2cccc(F)c2)O1,-8.99
6,Fc1ccc(C2CCCCN2Cc2cc(-c3ccccn3)no2)cc1 (stereo not given),-40.19
7,CN1CCC(N(C)C[C@H]2CC[C@@H](Cc3ccc4occc4c3)O2)CC1,85.36
8,CC(=O)N1CCc2[nH]c(=O)ccc2C1,-39.7
9,CN1[C@H](Cn2cccn2)C[C@@H]2CN(Cc3cccs3)CC[C@@H]21.O=C(O)C(F)(F)F.O=C(O)C(F)(F)F.O=C(O)C(F)(F)F,75.74
10,CC(c1ccc(Cl)cc1)N1CCN(CCS(C)(=O)=O)CC1 (stereo not given),-44.52
11,Cc1nc(CN2C[C@@H]3CN(C(=O)Cc4ccccn4)C[C@@H]3C2)cs1.O=C(O)C(F)(F)F.O=C(O)C(F)(F)F,-48.37
12,Cn1cnc2c1CCN(Cc1ccc(Cl)c3cccnc13)C2,-32.7
13,Cc1noc(C)c1C(=O)N1CCSc2ccc(Cl)cc21,-64.97
14,O=C1NCc2ccc(NC(=O)C3CCCN3c3nccs3)cc21 (stereo not given),-60.91
15,O=C(CN(Cc1ccco1)C1CC1)Nc1ccc(Br)cn1,-177.6
16,CCOC(=O)Cn1ccc(NC(=O)Cc2ccccc2F)n1,-129.4
17,CCN1CCN(C[C@H]2CC[C@@H](Cc3ccc4c(c3)OCO4)O2)CC1,-22.56
18,Cc1cccc(-n2nnnc2C(C)(C)Nc2ccccc2C)c1,-66.56
19,CN(Cc1cncnc1)[C@@H]1CN(Cc2ccco2)C[C@@H]2CCCO[C@@H]21.O=C(O)C(F)(F)F.O=C(O)C(F)(F)F,-10.65
20,CC(C)(C)c1cnc(CN2CCC(CO)CC2)o1,-57.31
21,CC(C(=O)NCc1ccco1)N1CCN(Cc2nccn2C)CC1 (stereo not given),-39.34
22,CCN1CCN(S(=O)(=O)c2cc(C)c(C)cc2Br)CC1,25.52
23,Cc1cccc(NC(=O)[C@@H]2CCCN2Cc2nc3ccccc3o2)n1,-70.67
24,Cc1cc(C)c2cc(CNCc3cccnc3)c3nn(C)c(=O)n3c2c1,28.22
25,O=C1CC2(CCN(CCCF)CC2)CN1Cc1cc(F)cc(F)c1,33.68
